Data published in PubChem BioAssay AID720549 (National Center for Advancing Translational Sciences (NCATS), 2013).
Values joined by “and” are separate entries in the source; they are usually repeats but may differ in a detail not shown here. Equal values may be shown once. Results filed as inconclusive are left out. A structure can be active in one record and inactive in another. Active and inactive are the calls of the source. Calls follow the shape of the dose curve; as a rule, active = well fitted inhibition curve with a large enough effect; inconclusive = small, poorly fitted or top-dose-only effect; inactive = flat fitted curve, though single readings scatter.

biological target: RecQ-like DNA helicase BLM (Homo sapiens) (UniProt P54132); experiment: qHTS for Inhibitors of Bloom's syndrome helicase (BLM): Helicase ATPase Orthogonal Confirmatory Assay for SAR; settings: purified BLM helicase ATPase activity assay; series mostly up to 57.1 µM; activity change, negative = inhibition: at the top concentration
Text: Human RecQ DNA helicases participate in maintenance of genome stability and DNA repair. While other types of helicases have been explored as targets for drug development, members of the RecQ family have remained less well characterized. Mutations of the Bloom helicase gene have been associated with the rare human genetic disease called Bloom syndrome. […] Moreover, identified inhibitors can be used in cells and animal models to examine the consequences of inhibition on the survival of cancer cells where it has been shown that BLM plays an important role.
A fluorescence-based, biochemical assay in 1536 well format was developed to evaluate inhibition of BLM DNA unwinding activity. This assay was used to screen the MLPCN library. The resulting compounds were subjected to orthogonal and secondary biochemical assays to triage the initial hits, to classify compounds based on mode of action and to derive structure activity relationships (SARs) of candidate effectors. The data herein is the result of the Helicase ATPase orthogonal confirmatory assay. This luminescence assay employs a purified BLM enzyme and a single stranded BLM oligo substrate ([…]). For this assay increase in luminescence signal is greater than or equal to 700 RLU. Inhibition is the desired outcome for this assay.
NIH Chemical Genomics Center [NCGC]
NIH Molecular Libraries Probe Centers Network [MLPCN]
Assay Submitter (PI): Opher Gileadi, Structural Genomics Consortium, University of Oxford, UK
Three microliter of reaction buffer (25mM Tris-HCl pH 8.0, 50mM NaCl, 2mM MgCl2, 1mM DTT, and 0.01% Tween- 20, and 2nM BLM enzyme) was dispensed into a 1536-well assay plates (Greiner, solid white medium-binding) via Aurora Discovery BioRAPTR Flying Reagent Dispenser (FRD). Compounds (23nl each in columns 5-48) and control (23nl each in column 2 as dose-response) were transferred via a Kalypsys pintool equipped with a 1536-pin array. The plates were incubated for 15 min at room temperature followed by addition of 1 ul of substrates (200nM single-stranded oligonucleotide and 100uM ATP, final concentrations) to start the reaction. After 15 min., the reaction was terminated by the addition of 2.5ul of ADP-Glo Reagent I (Promega) to each well and incubation at room temperature for 30 min. Next, 5ul of ADP-Glo Reagent II (Promega) was added to each well. After 30 min at room temperature, the luminescence signal was detected using the ViewLux CCD imager. The data was normalized against no-inhibitor and no-enzyme controls and the resulting percent inhibition data were fitted to a sigmoidal dose response using a four-parameter Hill equation.

RecQ-like DNA helicase BLM (Homo sapiens), sequence (P54132 whole entry, looked up): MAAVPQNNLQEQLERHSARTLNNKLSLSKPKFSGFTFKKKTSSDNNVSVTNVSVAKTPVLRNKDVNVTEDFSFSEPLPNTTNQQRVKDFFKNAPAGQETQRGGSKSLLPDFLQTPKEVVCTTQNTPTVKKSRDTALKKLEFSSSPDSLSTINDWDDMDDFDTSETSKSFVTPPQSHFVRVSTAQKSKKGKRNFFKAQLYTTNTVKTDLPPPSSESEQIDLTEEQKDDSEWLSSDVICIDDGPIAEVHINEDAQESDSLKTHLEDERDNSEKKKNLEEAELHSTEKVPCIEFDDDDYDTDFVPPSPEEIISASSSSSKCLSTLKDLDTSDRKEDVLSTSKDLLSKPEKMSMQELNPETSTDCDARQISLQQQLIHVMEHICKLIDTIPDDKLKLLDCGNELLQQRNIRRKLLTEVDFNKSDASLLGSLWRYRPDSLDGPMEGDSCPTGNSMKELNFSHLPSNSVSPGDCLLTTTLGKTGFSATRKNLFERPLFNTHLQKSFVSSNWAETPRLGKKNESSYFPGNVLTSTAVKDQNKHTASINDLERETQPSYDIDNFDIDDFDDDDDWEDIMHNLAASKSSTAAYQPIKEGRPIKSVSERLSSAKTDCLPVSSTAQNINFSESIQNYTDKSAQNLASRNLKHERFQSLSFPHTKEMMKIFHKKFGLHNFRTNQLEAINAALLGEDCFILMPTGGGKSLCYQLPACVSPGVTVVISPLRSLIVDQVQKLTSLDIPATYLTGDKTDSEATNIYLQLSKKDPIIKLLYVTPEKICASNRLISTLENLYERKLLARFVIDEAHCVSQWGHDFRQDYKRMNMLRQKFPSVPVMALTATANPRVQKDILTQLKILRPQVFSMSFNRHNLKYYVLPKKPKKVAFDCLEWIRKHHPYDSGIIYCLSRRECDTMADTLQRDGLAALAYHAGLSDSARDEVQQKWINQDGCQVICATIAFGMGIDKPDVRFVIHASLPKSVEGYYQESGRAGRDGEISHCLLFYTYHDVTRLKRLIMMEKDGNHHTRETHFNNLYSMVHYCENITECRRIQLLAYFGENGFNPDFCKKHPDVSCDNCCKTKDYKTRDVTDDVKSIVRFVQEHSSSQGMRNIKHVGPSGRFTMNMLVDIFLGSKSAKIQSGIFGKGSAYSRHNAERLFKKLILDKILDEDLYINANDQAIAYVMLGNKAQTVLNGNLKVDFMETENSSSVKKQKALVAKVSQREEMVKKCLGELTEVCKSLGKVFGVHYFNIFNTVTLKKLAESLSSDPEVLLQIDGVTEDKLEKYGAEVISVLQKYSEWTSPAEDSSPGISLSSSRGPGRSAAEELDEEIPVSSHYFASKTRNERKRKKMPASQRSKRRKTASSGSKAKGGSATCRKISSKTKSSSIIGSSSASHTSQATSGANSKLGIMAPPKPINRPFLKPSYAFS

Activity change, negative = inhibition, inactive:
O=C(Nc1ccc(Cl)c(Cl)c1)Nc1cccc(-c2ccncc2)n1 -17.9%
Cc1cc(NC(=O)Nc2cccc(-c3ccncc3)n2)ccc1F -5.53%
O=C(Nc1ccc(N2CCOCC2)c(F)c1)Nc1nnc(-c2ccncc2)s1 6.47%
O=C(Nc1ccc2ccccc2c1)Nc1nnc(Br)s1 6.02%
CC(C)(C)c1ccc(-c2nnc(NC(=O)Nc3ccc4ccccc4c3)s2)cc1 -5.07%
COc1ccccc1CNC(=O)Nc1nnc(-c2ccncc2)s1 18%
Cc1cc(NC(=O)Nc2nnc(C3CCCCC3)s2)ccc1Br -11.7%
Nc1ccc(-c2nnc(NC(=O)Nc3ccc(Cl)c(Cl)c3)s2)cc1 -18.4%
O=C(Nc1ccc(Cl)c(Cl)c1)Nc1nnc(NC2CCNCC2)s1 27.6%
O=C(Nc1ccc2ccccc2c1)Nc1nnc(-c2ccc(F)cc2)s1 -3.34%
O=C(Nc1ccc(F)c(C(F)(F)F)c1)Nc1nnc(-c2ccncc2)o1 -14.1%
O=C(Nc1nnc(-c2ccncc2)s1)Nc1ccc(Cl)cc1F -12.5%
Cc1cc(NC(=O)Nc2nnc(C3CCCCC3)s2)ccc1F -1.09%
O=C(Nc1ccc2ccccc2c1)Nc1nnc(-c2ccccc2Cl)s1 -0.762%
O=C(Nc1ccc2ccccc2c1)Nc1nnc(-c2ccccn2)s1 -10.8%
O=C(Nc1cc(F)cc(F)c1)Nc1nnc(-c2ccncc2)s1 -9.82%
CC(=O)c1cccc(NC(=O)Nc2nnc(-c3ccncc3)s2)c1 -4.72%
O=C(Nc1ccc2ccccc2c1)Nc1nnc(-c2ccncc2)o1 6.97%
CC(C)(C)NC(=O)Nc1nnc(-c2ccncc2)s1 23.3%
O=C(Nc1ccc(-c2nc3ccccc3[nH]2)cc1)Nc1ccc2c(c1)OCCO2 -2.02% [at 114 µM]
O=C(Nc1ccc2c(c1)OCCO2)Nc1nnc(-c2ccncc2)s1 11.9%
CCOC(=O)c1cccc(NC(=O)Nc2nnc(-c3ccncc3)s2)c1 2.71%
O=C(Nc1ccc(-c2nc3ccccc3[nH]2)cc1)Nc1ccc2occc2c1 -7.88% [at 114 µM]
O=C(Nc1ccc(Cl)c(Cl)c1)Nc1nc(-c2ccncc2)cs1 -14%
Cc1cc(NC(=O)Nc2nnc(-c3cccnc3)s2)ccc1F -13.4%
O=C(Nc1ccc2ccccc2c1)Nc1nnc(C2CCCCC2)s1 -8.14%
O=C(Nc1ccc(Cl)c(Cl)c1)Nc1ncc(-c2ccncc2)s1 -7.96%
O=C(NCc1ccc(Cl)c(Cl)c1)Nc1nnc(-c2ccncc2)s1 -27.9%
CC(=O)c1ccc(NC(=O)Nc2nnc(-c3ccncc3)s2)cc1 -3.59%
O=C(Nc1ccc2ccccc2c1)Nc1nnc(-c2ccccc2)s1 0.431%

Potency, inactive and 20.4 µM (active):
N/C(=N\c1nnc(-c2ccncc2)s1)Nc1ccc(F)c(C(F)(F)F)c1

Potency, active:
N#Cc1cccc(NC(=O)Nc2nnc(-c3ccncc3)s2)c1 2.29 µM
O=C(Nc1nnc(-c2ccncc2)s1)Oc1ccc2ccccc2c1 32.4 µM
O=C(Cc1ccc2ccccc2c1)Nc1nnc(-c2ccncc2)s1 16.2 µM
O=C(Nc1ccc(Cl)c([N+](=O)[O-])c1)Nc1nnc(-c2ccncc2)s1 1.82 µM
O=C(Nc1ccc(Br)cc1)Nc1nnc(-c2ccncc2)s1 8.13 µM
N#Cc1cc(NC(=O)Nc2nnc(-c3ccncc3)s2)ccc1Br 0.646 µM
N#Cc1cc(NC(=O)Nc2nnc(-c3ccncc3)s2)ccc1-c1cn[nH]c1 1.02 µM and 5.13 µM
O=C(Nc1ccc2sccc2c1)Nc1nnc(-c2ccncc2)s1 7.25 µM
N#Cc1cc(NC(=O)Nc2nnc(-c3ccncc3)s2)ccc1F 1.02 µM
